The record followed here is PubChem BioAssay (NCI).

Test systems include SK-MEL-2 melanoma; SN12C renal; UO-31 renal; TK-10 renal; ACHN renal; CAKI-1 renal; A498 renal; OVCAR-8 ovarian; OVCAR-4 ovarian; SK-OV-3 ovarian; IGROV1 ovarian; OVCAR-3 ovarian; HS 578T breast; NCI/ADR-RES ovarian; MOLT-4 leukemia.
Holding throughout (assay): NCI-60 one-dose screen, 48 h (100 = growth as untreated, 0 = no growth, -100 = all killed)
Another assay concerns EKVX NSCLC. Conditions: 10 µM unless noted.
A further assay has as its system CCRF-CEM leukemia. Conditions: 10 µM unless noted.
For a further assay, the system named is SR leukemia. Particulars: 10 µM unless noted.
A further assay concerns RPMI-8226 leukemia. Conditions: 10 µM unless noted.
For the next assay, the system named is OVCAR-5 ovarian. Conditions: 10 µM unless noted.

The structures appear in SMILES notation. About 83,000 compounds went through this panel and 20% of them were active in at least one assay; those are over-represented in the sample as a whole.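 A percent growth of 40 corresponds to 60% growth inhibition; 0 means no net growth; -100 means all cells died. Active threshold: below 10.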 The source made the active and inactive calls.

`CCN(CC)CCOc1ccc(-c2nc3cc(Cl)ccc3s2)cc1`: the growth in the assay on SK-MEL-2 melanoma (10 µM unless noted) was 80.2% (inactive); in the assay with EKVX NSCLC, 57.3% (inactive); in the assay with SN12C renal (10 µM unless noted), 36% (inactive); in the assay with UO-31 renal (10 µM unless noted), -46.7% (active); in the assay with TK-10 renal (10 µM unless noted), 8.65% (active); with ACHN renal (10 µM unless noted) it was 10.3% (inactive). The growth is 11.9% (inactive) in the assay on CAKI-1 renal (10 µM unless noted); -0.459% (active) in the assay on A498 renal (10 µM unless noted); 4.45% (active) with CCRF-CEM leukemia; -69.6% (active) in the assay with SR leukemia; -12.2% (active) with RPMI-8226 leukemia; 40.9% (inactive) in the assay on OVCAR-8 ovarian (10 µM unless noted). Moreover, the growth in the assay with OVCAR-5 ovarian is -0.127% (active); with OVCAR-4 ovarian (10 µM unless noted), 58.5% (inactive); in the assay on SK-OV-3 ovarian (10 µM unless noted), 59.9% (inactive); in the assay on IGROV1 ovarian (10 µM unless noted), -27.3% (active); in the assay with OVCAR-3 ovarian (10 µM unless noted) it was -4.49% (active); in the assay with HS 578T breast (10 µM unless noted), -29.2% (active). Besides, in the assay with NCI/ADR-RES ovarian (10 µM unless noted), the growth is -26.1% (active).
Consider `N#CSCC(=O)c1ccc(Cl)cc1`, for which the growth in the assay with SK-MEL-2 melanoma (10 µM unless noted) is 80.8% (inactive); in the assay on EKVX NSCLC, 82.6% (inactive); in the assay with SN12C renal (10 µM unless noted) it was 33.6% (inactive); in the assay on UO-31 renal (10 µM unless noted), 28.3% (inactive); with TK-10 renal (10 µM unless noted) it was 82.7% (inactive); in the assay on ACHN renal (10 µM unless noted), 52% (inactive). Also, the growth in the assay with CAKI-1 renal (10 µM unless noted) is 31.8% (inactive); in the assay on A498 renal (10 µM unless noted), 83.7% (inactive); with CCRF-CEM leukemia, 52.5% (inactive); in the assay with SR leukemia it was 69.9% (inactive); with RPMI-8226 leukemia, 45.6% (inactive); in the assay on OVCAR-5 ovarian it was 22.5% (inactive). In addition, the growth in the assay with OVCAR-4 ovarian (10 µM unless noted) is 63.5% (inactive); in the assay with SK-OV-3 ovarian (10 µM unless noted), 66.7% (inactive); with OVCAR-3 ovarian (10 µM unless noted), -25.3% (active); in the assay with HS 578T breast (10 µM unless noted), 70.5% (inactive); in the assay on NCI/ADR-RES ovarian (10 µM unless noted) it was -16.4% (active).
As for `CNc1ccc(N)cc1`, the growth in the assay on SK-MEL-2 melanoma (10 µM unless noted) is 120% (inactive); in the assay on EKVX NSCLC, 93.7% (inactive); in the assay with SN12C renal (10 µM unless noted) it was 110% (inactive); with UO-31 renal (10 µM unless noted), 98.2% (inactive); in the assay on TK-10 renal (10 µM unless noted), 130% (inactive); in the assay with ACHN renal (10 µM unless noted), 92.8% (inactive). Moreover, the growth with CAKI-1 renal (10 µM unless noted) was 91.4% (inactive); in the assay on A498 renal (10 µM unless noted), 120% (inactive); with CCRF-CEM leukemia, 87.6% (inactive); in the assay with MOLT-4 leukemia (10 µM unless noted), 97.6% (inactive); in the assay with SR leukemia, 119% (inactive); in the assay on OVCAR-5 ovarian, 106% (inactive). Besides, the growth was 89.6% (inactive) with OVCAR-4 ovarian (10 µM unless noted); 114% (inactive) in the assay with SK-OV-3 ovarian (10 µM unless noted); 101% (inactive) with IGROV1 ovarian (10 µM unless noted); 112% (inactive) with OVCAR-3 ovarian (10 µM unless noted); 87.6% (inactive) in the assay on NCI/ADR-RES ovarian (10 µM unless noted).
`CN1c2ccccc2C(C)(C)C12C=Cc1cc(O)ccc1O2` (centres undefined): the growth with SK-MEL-2 melanoma (10 µM unless noted) is 57.5% (inactive); in the assay with EKVX NSCLC, 105% (inactive); in the assay on SN12C renal (10 µM unless noted), 48.7% (inactive); in the assay on UO-31 renal (10 µM unless noted), 60.6% (inactive); with TK-10 renal (10 µM unless noted), 80.7% (inactive); in the assay on ACHN renal (10 µM unless noted), 73.3% (inactive). The growth was 65.9% (inactive) with CAKI-1 renal (10 µM unless noted); 26% (inactive) with A498 renal (10 µM unless noted); -16.8% (active) with CCRF-CEM leukemia; -17.6% (active) in the assay with MOLT-4 leukemia (10 µM unless noted); 67.3% (inactive) in the assay on OVCAR-8 ovarian (10 µM unless noted); 82.5% (inactive) with OVCAR-5 ovarian. The growth was 72.9% (inactive) with OVCAR-4 ovarian (10 µM unless noted); 71.4% (inactive) in the assay on SK-OV-3 ovarian (10 µM unless noted); -7.4% (active) in the assay with IGROV1 ovarian (10 µM unless noted); 4.21% (active) with OVCAR-3 ovarian (10 µM unless noted); -7.66% (active) in the assay with HS 578T breast (10 µM unless noted); 26.4% (inactive) in the assay on NCI/ADR-RES ovarian (10 µM unless noted).
For the compound `C=CCOc1ccc(N=NC(C#N)C#N)cc1`, the growth with SK-MEL-2 melanoma (10 µM unless noted) was 87.3% (inactive); in the assay with EKVX NSCLC it was 92.6% (inactive); with SN12C renal (10 µM unless noted), 85.7% (inactive); in the assay with UO-31 renal (10 µM unless noted) it was 41.4% (inactive); in the assay on TK-10 renal (10 µM unless noted), 62.6% (inactive); in the assay on ACHN renal (10 µM unless noted), 36% (inactive). The growth in the assay on CAKI-1 renal (10 µM unless noted) is 25.6% (inactive); in the assay with A498 renal (10 µM unless noted), 76% (inactive); in the assay with CCRF-CEM leukemia, 13.6% (inactive); with SR leukemia it was 8.51% (active); with RPMI-8226 leukemia, 2.95% (active); in the assay with OVCAR-5 ovarian, 93.8% (inactive). Further, the growth in the assay on OVCAR-4 ovarian (10 µM unless noted) was 31.6% (inactive); in the assay with SK-OV-3 ovarian (10 µM unless noted), 52.7% (inactive); with IGROV1 ovarian (10 µM unless noted), 53.3% (inactive); with OVCAR-3 ovarian (10 µM unless noted) it was 39.7% (inactive); in the assay on HS 578T breast (10 µM unless noted) it was 88.6% (inactive); in the assay with NCI/ADR-RES ovarian (10 µM unless noted), 103% (inactive).
As for `CC(C)c1ccc2nc3ccc(C(=O)NCCN4CCN(c5ccccc5)CC4)cn3c(=O)c2c1`, the growth with SK-MEL-2 melanoma (10 µM unless noted) is 75.4% (inactive); with EKVX NSCLC, 74.5% (inactive); in the assay on SN12C renal (10 µM unless noted), 69.9% (inactive); in the assay with UO-31 renal (10 µM unless noted), 50% (inactive); in the assay on TK-10 renal (10 µM unless noted) it was 93.9% (inactive); in the assay with ACHN renal (10 µM unless noted), 72.1% (inactive). For the same compound, the growth in the assay on CAKI-1 renal (10 µM unless noted) is 63.4% (inactive); in the assay on A498 renal (10 µM unless noted), 81.8% (inactive); with CCRF-CEM leukemia it was 50.7% (inactive); with MOLT-4 leukemia (10 µM unless noted), 38% (inactive); in the assay on SR leukemia, 51.7% (inactive); with RPMI-8226 leukemia, 20.5% (inactive). Moreover, the growth in the assay with OVCAR-8 ovarian (10 µM unless noted) was 46.8% (inactive); in the assay with OVCAR-4 ovarian (10 µM unless noted), 63.9% (inactive); with SK-OV-3 ovarian (10 µM unless noted) it was 93.4% (inactive); in the assay with IGROV1 ovarian (10 µM unless noted) it was 78.7% (inactive); with OVCAR-3 ovarian (10 µM unless noted), 77.5% (inactive); with HS 578T breast (10 µM unless noted) it was 59.2% (inactive). Besides, in the assay on NCI/ADR-RES ovarian (10 µM unless noted), the growth was 32.2% (inactive).
Turning to `O=C(Nc1ccccc1)c1cc(Cl)ccc1O`, the growth in the assay on SK-MEL-2 melanoma (10 µM unless noted) is -6.3% (active); in the assay on EKVX NSCLC, 88.2% (inactive); with SN12C renal (10 µM unless noted), 61.8% (inactive); with UO-31 renal (10 µM unless noted), 49.7% (inactive); in the assay with TK-10 renal (10 µM unless noted), 53.5% (inactive); in the assay with ACHN renal (10 µM unless noted), 57.3% (inactive). The growth in the assay on CAKI-1 renal (10 µM unless noted) is 49.6% (inactive); in the assay on A498 renal (10 µM unless noted), -4.6% (active); in the assay with CCRF-CEM leukemia, 68% (inactive); in the assay on SR leukemia it was 48.7% (inactive); in the assay with RPMI-8226 leukemia, 19.9% (inactive); in the assay with OVCAR-8 ovarian (10 µM unless noted), 44.9% (inactive). The growth in the assay on OVCAR-5 ovarian is 94.1% (inactive); in the assay with OVCAR-4 ovarian (10 µM unless noted), 41.3% (inactive); in the assay with SK-OV-3 ovarian (10 µM unless noted), 73.6% (inactive); in the assay with IGROV1 ovarian (10 µM unless noted), 58.9% (inactive); in the assay with OVCAR-3 ovarian (10 µM unless noted), 37.4% (inactive); with HS 578T breast (10 µM unless noted), 29% (inactive). Also, the growth with NCI/ADR-RES ovarian (10 µM unless noted) was 74.6% (inactive).
Consider `O=C(Nc1cccc(Br)c1)Oc1cccc2cccnc12`, for which the growth with SK-MEL-2 melanoma (10 µM) was 85.8% (inactive); in the assay on SK-MEL-2 melanoma (100 µM), 9.32% (active); in the assay with SN12C renal (10 µM), 99.4% (inactive); in the assay on SN12C renal (100 µM), -26.1% (active); in the assay on UO-31 renal (10 µM) it was 98.6% (inactive); in the assay on UO-31 renal (100 µM), 26% (inactive). Also, the growth was 118% (inactive) with TK-10 renal (10 µM); 112% (inactive) in the assay with TK-10 renal (100 µM); 103% (inactive) in the assay on ACHN renal (10 µM); 15.4% (inactive) in the assay with ACHN renal (100 µM); 94.4% (inactive) with CAKI-1 renal (10 µM); 67.9% (inactive) in the assay on CAKI-1 renal (100 µM). Also, the growth with A498 renal (10 µM) is 97.5% (inactive); in the assay with A498 renal (100 µM) it was 98.6% (inactive); in the assay on CCRF-CEM leukemia it was 14.4% [100 µM] (inactive); with MOLT-4 leukemia (10 µM), 115% (inactive); in the assay with MOLT-4 leukemia (100 µM), -0.787% (active); with SR leukemia it was 10.5% [100 µM] (inactive). In addition, the growth in the assay with OVCAR-8 ovarian (10 µM) is 102% (inactive); in the assay with OVCAR-8 ovarian (100 µM), 11% (inactive); in the assay on OVCAR-4 ovarian (10 µM), 80.7% (inactive); in the assay on OVCAR-4 ovarian (100 µM), -4.65% (active); in the assay on SK-OV-3 ovarian (10 µM), 110% (inactive); in the assay with SK-OV-3 ovarian (100 µM) it was 102% (inactive). In addition, the growth with IGROV1 ovarian (10 µM) is 106% (inactive); in the assay on IGROV1 ovarian (100 µM) it was 6.09% (active); in the assay with OVCAR-3 ovarian (10 µM), 119% (inactive); in the assay on OVCAR-3 ovarian (100 µM), -74.7% (active); in the assay with HS 578T breast (10 µM), 110% (inactive); in the assay on HS 578T breast (100 µM), 79.3% (inactive). Further, the growth is 103% (inactive) in the assay with NCI/ADR-RES ovarian (10 µM) and 4.89% (active) in the assay on NCI/ADR-RES ovarian (100 µM).
